An excerpt weighted towards active compounds, which were near 1.2% of everything screened.
CCT modulator: cytosolic chaperonin activity modulation; activity change, % (concentration not given with the values), hits read low; purified chaperonin ATPase assay, HTRF ADP detection, 30 min; hit rate 0.3% among 360,000; in the data active = activity change below about -30%; note: % is set by controls: 0 for no effect and ±100 for the full control effect
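We incubate TRiC, 40 or 20 nM final, with library compounds at 76 uM and 10 uM ATP for 30 min at 37 °C. ADP formed is detected with Transcreener HTRF reagents after 30 min at room temperature.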
Mm-Cpn inhibitor: inhibitors of Methanococcus maripaludis chaperonin TRiC (MmCpn); purified Mm-Cpn ATPase, ADP Transcreener TR-FRET; Potency, µM (highest dose often 76.9 µM), inactives show at the top dose activity, negative = inhibition, most hits filed as inhibitors; hit rate 0.031% among 330,000; active = well fitted inhibition curve with a large enough effect; inconclusive = small, poorly fitted or top-dose-only effect; note: potency is the fitted concentration of half-maximal effect; % is set by controls: 0 for no effect and ±100 for the full control effect; nearly all actives have a fitted effect of over 80% in size
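ATPase read-out: TR-FRET ADP immunoassay (anti-ADP Eu cryptate vs ADP-d2), ex 320 nm, em 590/665 nm; signal drops as ADP forms. Enzyme 25 nM, ATP 10 uM, 30 min at 37°C after 10 min compound preincubation.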
uPA surface inh: cell surface uPA generation inhibition | cell surface uPA generation assay, qHTS | Potency, µM (doses to about 38.3 µM), for inactives: at the highest dose activity change, negative = inhibition, actives largely listed as inhibitors | hit rate 0.31% among 330,000; active = well fitted inhibition curve with a large enough effect; inconclusive = small, poorly fitted or top-dose-only effect; inactive = no such curve, though single readings can be large or run the other way; tested in mouse RAW 264.7 cells; note: potency is the fitted concentration of half-maximal effect; % is set by controls: 0 for no effect and ±100 for the full control effect; nearly all actives have a fitted effect of over 55% in size
gsp agonist: agonists of gsp mutant (McCune-Albright syndrome). gsp mutant cells, cAMP HTRF, 30 min. Potency, µM (doses to about 76.9 µM), for inactives: at the highest dose activation (cAMP increase), usual class: activators. hit rate 0.13% among 340,000; active = well fitted activation curve with a large enough effect; inconclusive = small, poorly fitted or top-dose-only effect, or another doubt; inactive = no such curve, though single readings can be large or run the other way; cell line not stated here;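 note: phosphodiesterase inhibitor Ro 20-1724 added with compounds to block cAMP breakdown; potency is the fitted concentration of half-maximal effect; nearly all actives have a fitted effect of over 60% in size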
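Cells in DMEM/10% FBS with G418 were pretreated with compounds in DMSO plus […] (300 uM stock) for 30 min at 37C. cAMP was measured by HTRF (cAMP-d2 plus anti-cAMP antibody-K) after 30 min at room temperature.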
TSHR antagonist: antagonists of human thyroid stimulating hormone receptor. P16473. TSHR-expressing cells, TSH-stimulated cAMP HTRF, 2 h; stronger effect = lower value. activity change, negative = inhibition, % at 11.5 µM. hit rate 0.2% among 330,000. AID 504810;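 active = activity change below a set negative limit, meaning inhibition stronger than a set level, cut at about -70% in these data; inconclusive = activity change between two set negative limits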; note: % is set by controls: 0 for no effect and ±100 for the full control effect
Target sequence (P16473 whole entry, looked up): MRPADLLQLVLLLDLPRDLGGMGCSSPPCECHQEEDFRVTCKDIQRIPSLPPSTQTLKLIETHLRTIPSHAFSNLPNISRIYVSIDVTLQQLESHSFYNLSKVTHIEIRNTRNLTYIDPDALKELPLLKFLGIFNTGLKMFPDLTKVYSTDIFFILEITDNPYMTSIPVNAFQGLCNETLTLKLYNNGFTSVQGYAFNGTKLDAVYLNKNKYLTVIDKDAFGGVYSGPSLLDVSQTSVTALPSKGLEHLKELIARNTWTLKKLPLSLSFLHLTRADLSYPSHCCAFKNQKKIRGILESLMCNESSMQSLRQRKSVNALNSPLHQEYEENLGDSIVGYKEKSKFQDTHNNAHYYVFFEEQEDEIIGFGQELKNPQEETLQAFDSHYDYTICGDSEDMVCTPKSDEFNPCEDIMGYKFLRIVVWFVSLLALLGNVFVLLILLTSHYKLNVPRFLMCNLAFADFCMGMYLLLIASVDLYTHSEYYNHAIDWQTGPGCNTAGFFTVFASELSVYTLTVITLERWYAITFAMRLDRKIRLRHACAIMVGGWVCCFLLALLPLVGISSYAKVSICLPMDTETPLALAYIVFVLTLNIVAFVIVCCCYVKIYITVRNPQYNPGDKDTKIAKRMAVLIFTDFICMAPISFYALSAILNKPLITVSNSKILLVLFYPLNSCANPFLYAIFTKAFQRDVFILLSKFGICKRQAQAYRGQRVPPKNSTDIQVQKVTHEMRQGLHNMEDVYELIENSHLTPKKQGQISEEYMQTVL
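TSHR-expressing cells, 200/well, pre-treated with compound, then stimulated with EC80 TSH (4nM final) for 2 hours at 37 deg C. cAMP measured by competitive HTRF: anti-cAMP cryptate antibody in lysis buffer plus cAMP-d2, read after 30 minutes at room temperature.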
gsp antag: antagonizes gsp, the McCune-Albright syndrome mutation; gsp-mutant cells, cAMP HTRF, 30 min; Potency, µM (doses to about 76.9 µM), for inactives: top-dose activity change, negative = inhibition, most hits filed as inhibitors; hit rate 0.4% among 340,000; calls by dose curve; cell line not stated here;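 note: intracellular cAMP measured with PDE inhibitor Ro 20-1724 present during compound exposure; potency is the fitted concentration of half-maximal effect; % is set by controls: 0 for no effect and ±100 for the full control effect; nearly all actives have a fitted effect of over 65% in size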
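Measurement of cellular cAMP by homogeneous time-resolved fluorescence following a 30 min compound exposure at 37C. The PDE inhibitor […] was present throughout; the assay buffer was DPBS with 0.05% BSA and 0.005% Tween 20.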
Active calls of the source: *; u = inconclusive; x = not tested or not shown; [ ] = remark or other dose.

SMILES	CCT modulator	Mm-Cpn inhibitor	uPA surface inh	gsp agonist	TSHR antagonist	gsp antag
O=c1c2ccsc2ncn1Cc1cccc(C(F)(F)F)c1	-6	-1%	5%	13µM*	4	-2%
COC(=O)c1ccc2nc(C)cc(Nc3ccccc3C)c2c1	-3	-1%	3%	3%	3	-3%
COc1cc(C=O)ccc1OS(=O)(=O)c1ccccc1[N+](=O)[O-]	-42*	-1%	-3%	-7%[15.4 µM]	-7	-11%
COc1ccc(S(=O)(=O)Nc2ccc3c(c2)C(=O)N([C@H](C)CO)C[C@H](C)[C@@H](CN(C)C(=O)Nc2c(C)noc2C)OCCCC[C@H](C)O3)cc1	-1	x	x	11%	x	x
Cc1nn(C)cc1-c1cc(C(=O)O)c2ccccc2n1	-2	0%	0%	14%[15.4 µM]	-16	-9%
COc1ccc(CC(N)c2csc(Nc3cc(Oc4ccccc4)ncn3)n2)cc1 (centres undefined)	-36*	x	x	x	x	x
Cc1nc2ccc(NC(=O)c3ccc(N4C(=O)CCC4=O)cc3)cc2s1	2	-3%	0%	3%[15.4 µM]	10	3%
Cc1cccc(N2CCN(C(=O)C3CCN(S(=O)(=O)c4cccc5nsnc45)CC3)CC2C)c1 (centres undefined)	3	-2%	-10%	17%	-16	35µM*
COc1ccc(-c2sc3ccccc3c2/C=C/c2ccncc2)cc1	0	-4%	-11%	x	16	11µM*
COc1ccc(N(Cc2ccccc2)C(=O)CSc2nnc(Cn3nnc4ccccc43)o2)cc1	-2	0%	-5%	25%	-5	28µM*
COc1ccc(Cn2c(=O)[nH]c3cc(C(=O)NCCCN4CCCCCC4)ccc3c2=O)cc1	0	-1%	-3%	-55%	-10	5%
Cc1ccc(C(O)c2ncc(-c3ccccc3C)[nH]2)cc1 (centres undefined)	-3	x	x	x	x	x
Cc1nnc(OCc2nc3ccccc3n2C)c2ccccc12	0	0%	9%	-6%	6	-4%
CC(C)(c1ccccc1)c1ccc(OCC2CO2)cc1 (centres undefined)	-30*	-2%	3%	0%[15.4 µM]	7	x
CCC(C)c1ccc(NC(=S)NCCn2cc(Cl)cn2)cc1 (centres undefined)	-39*	-2%	x	-5%[15.4 µM]	-16	-3%
CC(=O)c1ccc(OCCCC(=O)Nc2ccc(Cl)c(S(=O)(=O)N3CCOCC3)c2)cc1	-4	x	u	-9%	x	-25%
CC(=O)N1c2c(cc(Br)cc2S(=O)(=O)NCc2ccc(C)cc2)CC1C (centres undefined)	1	-1%	8%	12%[15.4 µM]	-14	35µM*
CC(NC(=O)Cn1cnnn1)C12CC3CC(CC(C3)C1)C2 (centres undefined)	-91*	2%	2%	-23%	-32	14%
COc1ccc(OCCCC(=O)OCC(=O)NNC(=O)c2ccc([N+](=O)[O-])cc2)cc1	-2	1%	-1%	10%	1	5%
Cc1cccc(C)c1NS(=O)(=O)c1c(C)[nH]c(=O)[nH]c1=O	-37*	-1%	1%	-49%	2	6%
Cc1cc(NS(=O)(=O)c2ccc(NC(=O)COc3ccc(C#N)cc3)cc2)nc(C)n1	-32*	-3%	1%	21%[15.4 µM]	x	-4%
COc1cccc(NC(=O)Cn2nnc(C(=O)NCc3cccs3)c2N)c1	-2	-2%	7%	-3%	-2	9%
CCOC(=O)c1ccc(-c2c(-c3ccccc3OC)sc3cc4c(cc23)OCO4)cc1F	1	u	5.6µM*	-40%	8	3%
O=S1(=O)C=C(Sc2nc3cc(Cl)ccc3o2)c2ccccc21	1	2%	-18%	6%	-78*	10%
Cc1nc2c(cnn2-c2ccccc2Cl)c(=O)n1-c1ccc(C(C)C)cc1	0	-1%	0%	-35%	-3	35µM*
SMILES	CCT modulator	Mm-Cpn inhibitor	uPA surface inh	gsp agonist	TSHR antagonist	gsp antag
Cc1nc(NC(=O)c2ccco2)sc1-c1csc(Nc2ccc(Cl)cc2Cl)n1	0	-15%	5%	14%	-8	-8%
S=C(Nc1ccccc1Cl)N1CCCCCC1	0	0%	0%	-10%[15.4 µM]	2	-8%
O=C(COC(=O)c1cc(S(=O)(=O)Nc2ccccc2Cl)ccc1O)Nc1nc2ccccc2s1	2	-3%	3%	14%[15.4 µM]	-11	u
COc1ccccc1C(=O)COC(=O)Cn1[nH]c(=O)c2ccccc2c1=O	-31*	1%	-1%	-3%[15.4 µM]	-8	-19%
COc1ccc(-c2csc(N3CCN(C(=O)c4ccco4)CC3)n2)cc1	0	-11%	-10%	-97%	-18	50µM*
COc1ccc(-c2nnc(SCC(=O)Nc3ccccc3OC)o2)cc1	-4	0%	-26%	-13%	-7	3%
O=C(Nc1ccc(F)c(Cl)c1)c1cc(C2CCCN(C(=O)C3CC3)C2)on1 (centres undefined)	-2	x	x	x	x	x
CN1CCN(c2nc3c(c(=O)[nH]c(=O)n3C)n2Cc2cccc(Br)c2)CC1	2	-2%	-11%	9%	-11	-4%
O=C(CNC(=O)c1cccc(Br)c1)N/N=C/c1ccc2c(c1)OCO2	-4	2%	5%	u	-7	-9%
CCS(=O)(=O)c1nc(S(=O)(=O)c2ccc(Cl)cc2)c(N2CCN(C)CC2)s1	0	1%	-5%	u	53	10%
COc1ccc2c(c1)c(CC(=O)Nc1ccc(C(C)=O)cc1)c(C)n2C(=O)c1ccc(Cl)cc1	-2	-23%	4%	0%	-2	-17%
COc1cccc(C2C(C(=O)Nc3nc4ccccc4s3)=C(C)NC3=C2C(=O)CC(C)(C)C3)c1OC (centres undefined)	-6	-21%	4%	8%	20	-15%
Cc1cccc(NC(=O)c2ccccc2OCC(=O)c2ccccc2)c1	0	1%	4%	0%	2	-6%
O=C(CN1C(=O)c2ccccc2S1(=O)=O)c1ccc2c(c1)OCCCO2	0	1%	-8%	28%[15.4 µM]	-10	-4%
COc1ccc(NS(=O)(=O)/C=C/c2ccccc2)cc1	-1	3%	5%	-17%	4	-2%
Cc1c(C(=O)Nc2ccc(F)cc2)c2ccccn2c1CCc1ccncc1	-2	0%	3%	2%[15.4 µM]	53	11µM*
N#C/C(=C\c1ccc(N2CCOCC2)o1)c1ccccc1	-1	1%	-27%	-50%	-82*	-13%
CN1CCN(C(=O)c2cc3c(=O)n4ccccc4nc3s2)CC1	-1	-8%	-1%	13µM*	27	14%
CCSC1=C(C#N)C(c2ccc(Cl)cc2)C2=C(CCCC2=O)N1 (centres undefined)	-1	-1%	-1%	9%	-7	45µM*
N#CC(C#N)=C1C=C2C=C(N3CCCCC3)CCC2CC1 (centres undefined)	2	-3%	-1%	37%	-18	40µM*
Cc1cccn2cc(CCNS(=O)(=O)c3cccs3)nc12	0	1%	1%	-6%[15.4 µM]	1	2%
CCC(=O)Oc1ccc(NC(=O)CSCc2ccccc2)cc1	1	0%	10µM*	16%	1	u

Screens: PubChem, National Center for Advancing Translational Sciences (NCATS)
